Laboratory results as given in PubChem BioAssay (EPA / NIEHS).
Calls of active or inactive are those of the source. Rule for the calls: active = hit-call score of the fitted dose curve at least 0.9, where 1 is the maximum; inactive = score below 0.9.

What was measured:
Details in all cases: mRNA level, 48 h; actives raise or lower the signal
[1] = read-out: Cyclin D1 (CCND1), CCND1 (gene 595); assay: LTEA_HepaRG_CCND1: Life Technologies and Expression Analysis (LTEA) Assay for Cyclin D1 (CCND1) using HepaRG (AID 2283451);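 for AC50: TaqMan qRT-PCR transcript level normalised to ACTB GAPDH and POLR2A housekeeping genes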
Procedure, shortened: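 qRT-PCR (Fluidigm 96.96 array) read-out of transcript level, housekeeping-normalized (ACTB/GAPDH/POLR2A). HepaRG cells, 48 h chemical exposure, 8-point half-log series from 100 uM, 0.5% DMSO vehicle; gain or loss relative to DMSO baseline.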

[2] = read-out: catalase (CAT), CAT (gene 847); assay: LTEA_HepaRG_CAT: Life Technologies and Expression Analysis (LTEA) Assay for catalase (CAT) using HepaRG (AID 2283452)
Procedure, shortened: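 HepaRG cells in serum-free induction medium, 0.5% DMSO vehicle, exposed 48 h in duplicate over 8 half-log concentrations from 100 uM. CAT mRNA measured by qRT-PCR, normalized to ACTB, GAPDH, POLR2A; bidirectional fit versus DMSO.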

[3] = read-out: flavin-containing dimethylaniline monooxygenases 3 (FMO3), FMO3 (gene 2328); assay: LTEA_HepaRG_FMO3: Life Technologies and Expression Analysis (LTEA) Assay for flavin-containing dimethylaniline monooxygenases 3 (FMO3) using HepaRG (AID 2283453)
Procedure, shortened: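 Differentiated HepaRG cells in serum-free induction medium, exposed 48 h in duplicate to 8 half-log concentrations up to 100 uM in 0.5% DMSO. FMO3 mRNA by qRT-PCR, normalized to ACTB, GAPDH, POLR2A; bidirectional fit vs DMSO.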

[4] = read-out: CFLAR gene, CFLAR (gene 8837); assay: LTEA_HepaRG_CFLAR: Life Technologies and Expression Analysis (LTEA) Assay for CFLAR gene using HepaRG (AID 2283455)
Procedure, shortened: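 Differentiated HepaRG cells in serum-free induction medium were exposed 48 h in duplicate to eight half-log concentrations up to 100 uM in 0.5% DMSO; mRNA measured by TaqMan qRT-PCR, normalized to ACTB, GAPDH, POLR2A; bidirectional fitting versus DMSO.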

[5] = read-out: Forkhead box O1 (FOXO1), FOXO1 (gene 2308); assay: LTEA_HepaRG_FOXO1: Life Technologies and Expression Analysis (LTEA) Assay for Forkhead box O1 (FOXO1) using HepaRG (AID 2283456)
Procedure, shortened: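 Differentiated HepaRG cells, in serum-free induction medium with 0.5% DMSO, exposed 48 h in duplicate to 8-point half-log series from 100 uM. FOXO1 mRNA measured by TaqMan qRT-PCR, normalized to ACTB, GAPDH, POLR2A; bidirectional fit versus DMSO.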

[6] = read-out: growth arrest and DNA damage 45 (GADD45A), GADD45A (gene 1647); assay: LTEA_HepaRG_GADD45A: Life Technologies and Expression Analysis (LTEA) Assay for growth arrest and DNA damage 45 (GADD45A) using HepaRG (AID 2283458)
Procedure, shortened: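 Cells plated and cultured 48 h, switched to serum-free induction medium, then dosed for 48 h (100 uM top, half-log dilutions, 0.5% DMSO). RNA was isolated and transcript measured by Fluidigm qRT-PCR.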

[7] = read-out: Forkhead box O3 (FOXO3), FOXO3 (gene 2309); assay: LTEA_HepaRG_FOXO3: Life Technologies and Expression Analysis (LTEA) Assay for Forkhead box O3 (FOXO3) using HepaRG (AID 2283459)
Procedure, shortened: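 Differentiated human HepaRG cells, 48 h post-plating, exposed in duplicate for 48 h in serum-free induction medium; 8-point half-log series from 100 uM in 0.5% DMSO. FOXO3 mRNA by TaqMan qRT-PCR, normalized to ACTB/GAPDH/POLR2A; bidirectional fit versus DMSO.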

[8] = read-out: ABC Transporter (ABCB1), ABCB1 (gene 5243); assay: LTEA_HepaRG_ABCB1: Life Technologies and Expression Analysis (LTEA) Assay for ABC Transporter (ABCB1) using HepaRG (AID 2283460)
Procedure, shortened: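 HepaRG cells exposed in duplicate for 48 h in serum-free induction medium to eight half-log concentrations up to 100 uM in 0.5% DMSO. ABCB1 mRNA quantified by qRT-PCR, normalised to ACTB, GAPDH and POLR2A; fitted bidirectionally versus DMSO.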

[9] = read-out: growth arrest and DNA damage 45 (GADD45B), GADD45B (gene 4616); assay: LTEA_HepaRG_GADD45B: Life Technologies and Expression Analysis (LTEA) Assay for growth arrest and DNA damage 45 (GADD45B) using HepaRG (AID 2283461)
Procedure, shortened: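 qRT-PCR read-out (Fluidigm TaqMan, housekeeping-normalized) of mRNA change in human HepaRG cells after 48 h chemical exposure; 8-point curve, top 100 uM, half-log steps, 0.5% DMSO vehicle; gain or loss fitted relative to DMSO baseline.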

[10] = read-out: ABC Transporter (ABCC3), ABCC3 (gene 8714); assay: LTEA_HepaRG_ABCC3: Life Technologies and Expression Analysis (LTEA) Assay for ABC Transporter (ABCC3) using HepaRG (AID 2283462)
Procedure, shortened: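 qRT-PCR read-out of ABCC3 transcript, normalized to three housekeeping genes (ACTB, GAPDH, POLR2A), after 48 h chemical exposure of human HepaRG cells. Eight half-log concentrations, highest 100 uM, in 0.5% DMSO; gain or loss fitted relative to DMSO baseline.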

[11] = read-out: ABC Transporter (ABCB11), ABCB11 (gene 8647); assay: LTEA_HepaRG_ABCB11: Life Technologies and Expression Analysis (LTEA) Assay for ABC Transporter (ABCB11) using HepaRG (AID 2283463)
Procedure, shortened: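 Differentiated human HepaRG cells in serum-free induction medium, dosed in duplicate for 48 h. Eight-point half-log series from 100 uM in 0.5% DMSO; ABCB11 mRNA by qRT-PCR, normalized to ACTB, GAPDH, POLR2A, fitted bidirectionally versus DMSO.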

[12] = read-out: ABC Transporter (ABCC2), ABCC2 (gene 1244); assay: LTEA_HepaRG_ABCC2: Life Technologies and Expression Analysis (LTEA) Assay for ABC Transporter (ABCC2) using HepaRG (AID 2283464)
Procedure, shortened: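 qRT-PCR (TaqMan, Fluidigm array) read-out of ABCC2 mRNA, normalized to three housekeeping genes. Differentiated HepaRG cells were treated 48 h in serum-free induction medium with 8-point half-log series from 100 uM in 0.5% DMSO; curves fitted bidirectionally relative to DMSO.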

[13] = read-out: Broad substrate specificity ATP-binding cassette transporter ABCG2 (Homo sapiens) (UniProt Q9UNQ0); assay: LTEA_HepaRG_ABCG2: Life Technologies and Expression Analysis (LTEA) Assay for ABC Transporter (ABCG2) using HepaRG (AID 2283465)
Procedure, shortened: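 Differentiated HepaRG cells were exposed for 48 h in serum-free induction medium to 8 half-log concentrations, top 100 uM, in 0.5% DMSO. ABCG2 mRNA was measured by qRT-PCR, normalized to ACTB, GAPDH and POLR2A, with bidirectional fitting versus DMSO.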

[14] = read-out: ATP-citrate lyase (ACLY), ACLY (gene 47); assay: LTEA_HepaRG_ACLY: Life Technologies and Expression Analysis (LTEA) Assay for ATP-citrate lyase (ACLY) using HepaRG (AID 2283466)
Procedure, shortened: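 Differentiated HepaRG cells exposed 48 h in serum-free induction medium to eight half-log concentrations up to 100 uM in 0.5% DMSO, duplicates. Transcript measured by Fluidigm TaqMan qRT-PCR, normalized to ACTB, GAPDH, POLR2A; bidirectional fit versus DMSO.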

[15] = read-out: Peroxisomal acyl-coenzyme A oxidase 1 (ACOX1) gene, ACOX1 (gene 51); assay: LTEA_HepaRG_ACOX1: Life Technologies and Expression Analysis (LTEA) Assay for Peroxisomal acyl-coenzyme A oxidase 1 (ACOX1) gene using HepaRG (AID 2283467)
Procedure, shortened: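 HepaRG cells, plated 48 h then switched to serum-free induction medium, were exposed in duplicate for 48 h to 8-point half-log concentrations up to 100 uM in 0.5% DMSO. ACOX1 mRNA was measured by qRT-PCR, normalized to ACTB/GAPDH/POLR2A, and fitted bidirectionally versus DMSO.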

[16] = read-out: Alkaline Phosphatase, Placental (ALPP) gene, ALPP (gene 250); assay: LTEA_HepaRG_ALPP: Life Technologies and Expression Analysis (LTEA) Assay for Alkaline Phosphatase, Placental (ALPP) gene using HepaRG (AID 2283468)
Procedure, shortened: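 qRT-PCR readout of ALPP mRNA (Fluidigm TaqMan), normalized to ACTB/GAPDH/POLR2A, after 48 h chemical exposure of HepaRG cells; 8-point half-log series, top 100 uM, 0.5% DMSO vehicle. Bidirectional curve fit versus DMSO baseline.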

[17] = read-out: Bcl-2 (BAD) gene, BAD (gene 572); assay: LTEA_HepaRG_BAD: Life Technologies and Expression Analysis (LTEA) Assay for Bcl-2 (BAD) gene using HepaRG (AID 2283469)
Procedure, shortened: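 Differentiated HepaRG cells were exposed in duplicate in 0.5% DMSO for 48 h to eight-point half-log concentrations up to 100 uM. BAD mRNA was measured by Fluidigm TaqMan qRT-PCR, normalized to ACTB, GAPDH and POLR2A, and fitted bidirectionally against DMSO.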

[18] = read-out: Bcl-2 (BAX) gene, BAX (gene 581); assay: LTEA_HepaRG_BAX: Life Technologies and Expression Analysis (LTEA) Assay for Bcl-2 (BAX) gene using HepaRG (AID 2283470)
Procedure, shortened: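 HepaRG (human liver), 48 h exposure, duplicate wells. 8-pt curve, half-log from 100 uM, 0.5% DMSO. BAX transcript by TaqMan qRT-PCR; ACTB/GAPDH/POLR2A normalization; gain or loss vs DMSO baseline.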

[19] = read-out: Cytochrome P450 (CYP1A1), CYP1A1 (gene 1543); assay: LTEA_HepaRG_CYP1A1: Life Technologies and Expression Analysis (LTEA) Assay for Cytochrome P450 (CYP1A1) using HepaRG (AID 2283454)
Procedure, shortened: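 qRT-PCR read-out: CYP1A1 transcript normalized to three housekeeping genes, fitted bidirectionally against 0.5% DMSO vehicle baseline. Human HepaRG cells, 48 h chemical exposure, 8-point half-log series topping at 100 uM.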

Measured: AC50

Chain of Broad substrate specificity ATP-binding cassette transporter ABCG2 (Homo sapiens) (Q9UNQ0 whole entry, looked up): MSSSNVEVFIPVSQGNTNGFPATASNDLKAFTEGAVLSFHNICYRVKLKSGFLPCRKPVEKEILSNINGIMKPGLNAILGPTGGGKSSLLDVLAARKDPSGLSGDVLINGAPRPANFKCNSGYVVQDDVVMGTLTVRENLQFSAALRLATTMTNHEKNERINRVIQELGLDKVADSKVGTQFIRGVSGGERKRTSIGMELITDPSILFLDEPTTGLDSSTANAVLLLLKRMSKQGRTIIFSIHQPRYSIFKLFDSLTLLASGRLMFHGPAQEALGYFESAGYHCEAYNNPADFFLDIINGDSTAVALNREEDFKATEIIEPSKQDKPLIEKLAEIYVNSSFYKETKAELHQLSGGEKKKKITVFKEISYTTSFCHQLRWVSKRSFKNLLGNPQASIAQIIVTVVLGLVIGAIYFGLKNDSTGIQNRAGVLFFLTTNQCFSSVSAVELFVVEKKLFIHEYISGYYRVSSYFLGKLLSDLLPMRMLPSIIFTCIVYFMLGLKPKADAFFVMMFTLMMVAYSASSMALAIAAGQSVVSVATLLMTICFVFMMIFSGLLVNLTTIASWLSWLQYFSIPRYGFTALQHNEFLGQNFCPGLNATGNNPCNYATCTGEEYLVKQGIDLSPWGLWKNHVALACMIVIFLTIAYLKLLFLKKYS

C[C@]12CC[C@@H]3c4ccc(O)cc4CC[C@H]3[C@@H]1CCC2=O
active: [3] 50 µM | [8] 14.4 µM | [13] 16.7 µM
not listed: [19]
inactive: all other assays above

Cc1cccc2ccccc12
inactive: all assays above

Cc1cc(F)ccc1-c1cc(N2CC[C@@H](O)[C@H]2CO)ncc1N(C)C(=O)C(C)(C)c1cc(C(F)(F)F)cc(C(F)(F)F)c1
active: [2] 11.7 µM | [3] 21.9 µM | [19] 70.6 µM | [4] 75.7 µM | [8] 10.3 µM | [9] 76 µM | [11] 21.8 µM | [12] 70.7 µM | [13] 16.7 µM | [15] 8.09 µM | [16] 16.5 µM | [17] 72.1 µM | [18] 74.8 µM
inactive: [1] | [5] | [6] | [7] | [10] | [14]

CC1=CC(=O)/C(=C(/C)O)C(=O)O1
inactive: all assays above

CN(C[C@@H](CC[N+]12CCC(C3CCCCC3)(CC1)CC2)c1ccc(Cl)c(Cl)c1)C(=O)c1cc(C(F)(F)F)cc(C(F)(F)F)c1
active: [1] 28.9 µM | [2] 17.5 µM | [3] 50 µM | [19] 14.9 µM | [4] 50 µM | [5] 35.9 µM | [6] 0.171 µM | [7] 30.6 µM | [8] 74.2 µM | [11] 14.5 µM | [12] 63.3 µM | [15] 63.5 µM | [16] 3.14 µM
inactive: [9] | [10] | [13] | [14] | [17] | [18]
